Experimental findings from PubChem BioAssay (Tox21) are described below.

SMILES strings stand for the structures. Results filed as inconclusive are left out. A call without a number means that no potency is given here. Active and inactive are the calls of the source. Calls follow the shape of the dose curve; as a rule, active = well fitted cell-killing curve with a large enough effect in the repeat runs; inconclusive = weak or mixed curves, or effect the other way; inactive = flat fitted curve, though single readings scatter.

This experiment in a line: cAMP Responsive Elements (CRE) small molecule agonists, cell-based qHTS assay: qHTS cell viability counter screen (AID 2060914).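 Also: viability read after 3 h of compound exposure; nearly all actives have a fitted effect of over 50% in size.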 As to conditions: CRE-bla HEK293T viability, CellTiter-Glo luminescence, 5 h; series mostly up to 92.4 µM. The source says: National Center for Advancing Translational Sciences [NCATS]
Division of Preclinical Innovation [DPI]
U.S. Environmental Protection Agency [EPA]
National Institutes of Environmental Health Sciences [NIEHS]
National Toxicology Program [NTP]
U.S. Food and Drug Administration [FDA]
CREB (cyclic-AMP Responsive Element Binding Protein) is a cellular transcription factor. It binds to certain DNA sequences called cAMP Responsive Elements (CRE) and regulates the transcription of the genes. […] This cell line can be used to find agonists/antagonists of the cyclic AMP signaling pathway. The activation of the report gene under culture conditions can be detected by fluorescence intensity. This cell line has been used to screen the Tox21 10K compound library to identify agonists that induce oxidative stress. The cytotoxicity of the Tox21 compound library against the CRE-bla cell line was tested in parallel by measuring the cell viability using CellTiter-Glo assay (Promega, Madison, WI) in the same wells.
Tox21 Assay Protocol Summary:
CRE-bla Hek 293T cells were suspended in assay medium (DMEM containing 10% dialyzed FBS, 0.1 mM NEAA, 1 mM sodium pyruvate and 25 mM HEPES) and dispensed at 2,000 cells/5 uL /well into 1536-well black wall/clear bottom plates using a Multidrop Combi (ThermoFisher Scientific, Waltham, MA) dispenser. After the assay plates were incubated at 37 C/5% CO2 for 18 hrs, 23 nL of compounds dissolved in DMSO, positive controls or DMSO only was transferred to the assay plate by a pintool workstation (Kalypsys, San Diego, CA). After the plates were incubated at 37 C/5% CO2 for 3 hrs, 1 uL of LiveBLAzer B/G FRET substrate (Invitrogen, Carlsbad, CA) was added to each well using Bioraptr Flying Reagent Dispenser (FRD, Aurora Discovery, San Diego, CA). The plates were incubated at room temperature for 2 h, then fluorescence intensities were measured using an Envision plate reader (PerkinElmer, Shelton, CT) at Excitation 405nm, Emission 460nm and 530nm. The % activity was determined from the ratio of 460nm/530nm. For cell viability readout that measures cytotoxicity, 4 uL /well of CellTiter-Glo reagent was added into the assay plates using Bioraptr FRD. After 30 min incubation at room temperature, the luminescence intensity in the assay plates was measured using a ViewLux (PerkinElmer, Shelton, CT) plate reader.
For orientation: Quantitative high-throughput screening tests each substance at several concentrations.
On to `Cc1cc(C)c(C2=C(OC(=O)CC(C)(C)C)C3(CCCC3)OC2=O)c(C)c1`, for which the Potency entry was “inactive”.
As for `CN[C@@H](C)[C@H](O)c1ccccc1`, the Potency result is “inactive”.
The value for `O=C(O)COc1ccccc1` was “inactive”; that for `CC(=O)C(Cl)(Cl)Cl` was “inactive”.
For `CCCC(C)(COC(N)=O)COC(=O)NC(C)C` (stereo not given), the Potency entry is “inactive”.
For the molecule `CCCC[P+](CC)(CCCC)CCCC` (tested in a mixture with another compound), the Potency entry is “inactive”.
With `Nc1c(Br)cc([N+](=O)[O-])cc1[N+](=O)[O-]`, the Potency result was “inactive”.
The value for `CCN(CC)c1ccccc1` was “inactive”.
The entry for `ClCCCCl` is “inactive”.
`NCC1(CC(=O)O)CCCCC1`: the Potency entry was “inactive”.
With `COC(=O)N(C(=O)N1COC2(C(=O)OC)Cc3cc(Cl)ccc3C2=N1)c1ccc(OC(F)(F)F)cc1` (stereo not given), the Potency entry was “inactive”.
In the case of `COc1ccc2c(c1OC)C(=O)O[C@@H]2[C@H]1c2cc3c(cc2CCN1C)OCO3`, the Potency entry is “inactive”.
On to `BrCBr`, for which the Potency result was “inactive”.
The value for `NC(=O)CCl` was “inactive”.
With `Cc1ccc(N(SC(F)(Cl)Cl)S(=O)(=O)N(C)C)cc1`, the Potency result is “inactive”.
`CC(=O)/C=C/c1ccccc1`: the Potency result is “inactive”.
Consider `COP(=S)(OC)Oc1ccc([N+](=O)[O-])c(C)c1`, for which the Potency entry is “inactive”.
The entry for `COP(=S)(OC)Oc1ccc(SC)c(C)c1` is “inactive”; for `N#CC(C#N)=NNc1cccc(Cl)c1` it is “inactive”; for `O=C(O)CF` it is “inactive”.
The value for `NC(=S)C(N)=S` was “inactive”; that for `CN=C=O` was “inactive”.
`C=CC#N`: the Potency result was “inactive”.
With `COc1c2c(cc3c1OCO3)CCN(C)C2`, the Potency entry was “inactive”.
As to `CCOC(C(=O)OCCN(C)C)(c1ccccc1)c1ccccc1`, the Potency result is “inactive”.
`CC(=O)C(Cl)Cl`: the Potency result is “inactive”.
Take `Nc1cc(Cl)ccc1O`: the Potency entry was “inactive”.
As to `Oc1ccc(C(c2ccc(O)cc2)(C(F)(F)F)C(F)(F)F)cc1`, the Potency entry was “inactive”.
As for `Cc1c([N+](=O)[O-])c(C)c([N+](=O)[O-])c(C(C)(C)C)c1[N+](=O)[O-]`, the Potency result was “inactive”.
With `OCCSSCCO`, the Potency result is “inactive”.
With `CCN(CC)CCN1C(=O)CN=C(c2ccccc2F)c2cc(Cl)ccc21`, the Potency result was “inactive”.
For `Cc1ccc(C)c2ccccc12`, the Potency entry was “inactive”.
`CCOP(=S)(OCC)SCSc1cc(Cl)ccc1Cl`: the Potency result is “inactive”.
In the case of `Clc1ccc(-c2ccc(Cl)c(Cl)c2Cl)c(Cl)c1Cl`, the Potency result is “inactive”.
For `CC(C)[C@]12CC(=O)[C@H](C)[C@H]1C2`, the Potency result was “inactive”.
The value for `FC(Cl)(Cl)Cl` was “inactive”; that for `[N-]=[N+]=CC(=O)OC[C@H](N)C(=O)O` was “inactive”.
`O=C1c2ccccc2C(=O)N1SC(Cl)(Cl)Cl`: the Potency result was “inactive”.
Regarding `O=C(c1ccccc1)C(Cl)Cl`, the Potency entry was “inactive”.
The value for `CC1(C)C(C=C(Cl)Cl)C1C(=O)OC(C#N)c1ccc(F)c(Oc2ccccc2)c1` (stereo not given) was “inactive”.
